Results with a measured potency or affinity are listed apart. Values without a mark were called inactive.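 Rule for the calls: active = fitted half-maximal dose no more than twice the top valid tested dose, for compounds that lower signal; inconclusive = fit invalid, or curve flat with activity between -70 and -30; inactive = potency past limit, curve flat within ±30, or signal increasing.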
Biological target: NAD-dependent protein deacylase sirtuin-5, mitochondrial (Homo sapiens) (UniProt Q9NXA8)
Experiment: SIRT5 deacylase inhibitors, dose response, biochemical, fluorescence imaging, cherry-pick, set 6 (AID 720597);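 note: lower AMC signal can also come from blocking the trypsin step; 0% = median of neutral control wells and -100% = median of positive control wells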
Details: Purified SirT5, succinyl-peptide-AMC/trypsin fluorescence; series mostly up to 15 µM; activity change, negative = inhibition: at the top concentration

NAD-dependent protein deacylase sirtuin-5, mitochondrial (Homo sapiens), sequence (Q9NXA8 whole entry, looked up): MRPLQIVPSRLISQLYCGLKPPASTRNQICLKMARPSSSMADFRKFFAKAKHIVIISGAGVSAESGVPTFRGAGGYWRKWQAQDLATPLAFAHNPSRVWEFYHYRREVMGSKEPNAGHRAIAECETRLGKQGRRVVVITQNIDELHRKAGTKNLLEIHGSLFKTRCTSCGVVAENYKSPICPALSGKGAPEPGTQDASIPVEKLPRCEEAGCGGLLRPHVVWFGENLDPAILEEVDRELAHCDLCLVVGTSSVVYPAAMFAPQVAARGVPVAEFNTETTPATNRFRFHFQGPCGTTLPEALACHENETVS

| Structure (SMILES) | activity change, negative = inhibition |
| --- | --- |
| C[C@@H]1CCCCO[C@H](CN(C)C(=O)Cc2ccccc2)[C@@H](C)CN([C@H](C)CO)C(=O)c2cc(NS(=O)(=O)c3cn(C)cn3)ccc2O1 | -24.7% |
| C[C@@H]1CN([C@H](C)CO)S(=O)(=O)c2ccc(C3=CCCCC3)cc2O[C@H]1CN(C)S(=O)(=O)c1ccc(F)cc1 | 6.61% |
| C[C@H](CO)N1C[C@H](C)[C@H](CN(C)C(=O)Nc2ccc(F)cc2)Oc2ccc(NC(=O)Nc3ccc(F)cc3)cc2C1=O | -17% |
| O=C(CN1CCOCC1)NCC[C@@H]1CC[C@H](NC(=O)Nc2ccc(F)cc2)[C@H](CO)O1 | 34.6% |
| O=C(NCC[C@@H]1CC[C@@H](NS(=O)(=O)c2cccc(F)c2)[C@H](CO)O1)C1CCOCC1 | 11% |
| C[C@@H]1CN([C@H](C)CO)C(=O)c2cc(NC(=O)CCC(F)(F)F)ccc2O[C@H]1CN(C)Cc1ccc(Oc2ccccc2)cc1 | 5.72% |
| CO[C@H](CN(C)Cc1nccs1)[C@@H](C)CN([C@@H](C)CO)S(=O)(=O)c1ccc(C)cc1 | -8.22% |
| C[C@@H]1CN([C@@H](C)CO)C(=O)Cc2cc(NS(=O)(=O)c3ccc(F)cc3)ccc2O[C@@H]1CN(C)C(=O)NC1CCCCC1 | -20.9% |
| Cc1cccc(S(=O)(=O)N(C)C[C@@H]2OCc3ccccc3-c3c(n(C)c4ccccc34)C(=O)N([C@H](C)CO)C[C@@H]2C)c1 | -6.71% |
| COc1ccc(S(=O)(=O)N[C@H]2C=C[C@@H](CC(=O)NCCc3ccncc3)O[C@H]2CO)cc1 | -4.77% |
| C/C=C/c1ccc2c(c1)O[C@H](CN(C)Cc1cccc(F)c1)[C@H](C)CN([C@H](C)CO)S2(=O)=O | 9.66% |
| COc1ccccc1-c1ccc2c(c1)O[C@@H](CN(C)S(=O)(=O)c1ccc(F)cc1)[C@@H](C)CN([C@H](C)CO)S2(=O)=O | 13.8% |
